# Source: PubChem BioAssay
# Sampled rows, rich in hits. Any-hit rate of the full collection: about 6.7%.
# T cruzi growth-1: T. cruzi proliferation inhibition; T. cruzi beta-gal in NIH3T3, GalScreen luminescence, 90 h; 77,000 compounds, 5.9% hits; inhibition, % at 8.34 µM; AID 624255;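 active = mean inhibition above about 93%, with at least 55% of replicates each passing it, limit read from the data, passing the limit was not always enough; inconclusive = only one of those two conditions holds; inactive = neither condition holds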
# Pf Dd2 inh: blocks growth of Plasmodium falciparum Dd2 parasites. P. falciparum Dd2 growth, SYBR Green, 72 h; stronger effect = lower value. activity change, % at 10 µM. 94,000 compounds, 2.3% hits. AID 1159554; in the data active = activity change below about -80%; inconclusive = no clear call, values can overlap the other calls
# C diff growth: C. difficile growth inhibition; Clostridium difficile clinical isolate growth, OD600, 24 h; stronger effect = lower value; growth activity, negative = inhibition, % at 16 µg/mL (by protocol); 86,000 compounds, 0.25% hits;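 active = mean growth activity at or below -80% and every replicate also at or below -80%; inconclusive = mean at or below -80% but some replicate above -80%; inactive = mean growth activity above -80%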;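 note: 0% = DMSO wells and -100% = levofloxacin 16 µg/mL wells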
# T cruzi growth-2: Trypanosoma cruzi proliferation inhibition; 5,600 compounds, 72% hits; AID 651739; inhibition, % at 8.35 µM; shares compounds with T cruzi growth-1; T. cruzi beta-gal in NIH3T3, GalScreen luminescence, 90 h;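 active = mean replicate inhibition above about 95% and at least 55% of replicates individually reaching it, limit read from the data; inconclusive = only one of the two criteria is met; inactive = neither criterion is met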
# T cruzi growth-3: inhibitors of T. cruzi proliferation. shares compounds with T cruzi growth-1. T. cruzi beta-gal in NIH3T3, GalScreen luminescence, 90 h. inhibition, % at 2.09 µM. 5,600 compounds, 21% hits;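 active = mean inhibition above about 95%, with at least 55% of replicates also reaching it, limit read from the data; inconclusive = meets just one of the two conditions; inactive = meets neither condition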;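 note: plate controls were neutral control median for no effect and positive control median for full effect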
# 3T3 cytotox: kills mouse NIH/3T3 fibroblasts | shares compounds with T cruzi growth-1 | 5,600 compounds, 14% hits | cytotoxicity (signal decrease), % at 8.35 µM | NIH/3T3 viability, CellTiter-Glo ATP luminescence, 90 h;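 active = mean signal decrease across replicates above about 35% based on untreated-well scatter, with enough replicates individually passing, limit read from the data; inconclusive = no rule stated though some were filed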;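 note: 0% = median of neutral control wells and 100% = median of positive control wells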
# 3T3 cytotox 2: cytotoxicity in mouse NIH/3T3 fibroblasts. shares compounds with T cruzi growth-1. NIH/3T3 viability, CellTiter-Glo ATP luminescence, 90 h. inhibition, % at 24.9 µM. 5,600 compounds, 56% hits. AID 651744;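 active = mean loss of cell viability signal at or above a set limit, and enough replicates individually reaching it; inconclusive = meets only the mean limit or only the replicate share; inactive = meets neither condition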;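 note: 0% = median of neutral control wells and 100% = median of positive control wells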
# * hit, by the source's call; ? = inconclusive; . = no result given; ! = not active in a repeat.
SMILES,T cruzi growth-1,Pf Dd2 inh,C diff growth,T cruzi growth-2,T cruzi growth-3,3T3 cytotox,3T3 cytotox 2
CCS(=O)(=O)N1CCCCN2[C@@H](CO)[C@@H](c3ccc(-c4ccccc4C)cc3)[C@@H]2C1,?,-36,-13,97*,-2,?,79*
C[C@@H]1CN([C@H](C)CO)C(=O)Cc2cc(NC(=O)Nc3ccc(F)cc3)ccc2O[C@H]1CN(C)S(=O)(=O)c1cccs1,7,0,-3,.,.,.,.
COc1ccc(NC(=O)N(C)C[C@@H]2Oc3c(NC(=O)Nc4ccccc4)cccc3C(=O)N([C@H](C)CO)C[C@@H]2C)cc1,8,-17,6,.,.,.,.
C[C@H](CO)N1C[C@H](C)[C@@H](CN(C)C(=O)Cc2ccncc2)Oc2cc(C#CC3CCCCC3)ccc2S1(=O)=O,86,-39,.,.,.,.,.
CC(C)NC(=O)N(C)C[C@@H]1OCCCC[C@H](C)Oc2ccc(NC(=O)Nc3ccc(C(F)(F)F)cc3)cc2C(=O)N([C@H](C)CO)C[C@@H]1C,100*,-3,-5,100*,1,12,14
C[C@H]1CN([C@@H](C)CO)C(=O)c2cccc(NC(=O)Nc3ccc4c(c3)OCO4)c2O[C@@H]1CN(C)Cc1ccc(Oc2ccccc2)cc1,92*,-15,3,96*,63,-22,-28
Cc1ccc(S(=O)(=O)Nc2ccc3c(c2)C(=O)N([C@@H](C)CO)C[C@H](C)[C@H](CN(C)S(=O)(=O)c2ccc(Cl)cc2)OCCCC[C@@H](C)O3)cc1,99*,-86*,8,102*,113*,7,47*
C[C@H](CO)N1C[C@H](C)[C@H](CN(C)Cc2ccc(Cl)c(Cl)c2)Oc2c(NS(=O)(=O)c3ccc(F)cc3)cccc2C1=O,-37,-15,8,.,.,.,.
COc1cccc(-c2ccc3c(c2)[C@@H]2[C@@H](CCN2C(=O)c2cccc(F)c2)[C@@H](CO)N3)c1,83,-3,-5,.,.,.,.
O=C(c1cccc(F)c1)N1CCCCN2[C@@H](CO)[C@@H](c3ccc(/C=C/c4ccccc4)cc3)[C@@H]2C1,109*,-64,-75,101*,79,66*,105*
C[C@H]1CN([C@@H](C)CO)C(=O)c2cccc(NS(=O)(=O)c3cn(C)cn3)c2O[C@@H]1CN(C)C(=O)NC1CCCCC1,-104,6,10,.,.,.,.
COc1ccc(CN(C)C[C@H]2Oc3ccc(NS(=O)(=O)c4ccc(Cl)cc4)cc3CC(=O)N([C@H](C)CO)C[C@H]2C)cc1,86,6,-15,.,.,.,.
C[C@@H]1CN([C@@H](C)CO)S(=O)(=O)c2ccc(C3=CCCCC3)cc2O[C@H]1CN(C)C(=O)c1ccc(F)cc1,?,-48,5,102*,51,54*,26*
O=C(C[C@H]1CC[C@H]2[C@@H](COC[C@H](O)CN2Cc2cccc(C(F)(F)F)c2)O1)NCc1ccccc1,24,-13,.,.,.,.,.
CC(=O)N(C)C[C@H]1Oc2cc(C#Cc3ccc(F)cc3)ccc2S(=O)(=O)N([C@@H](C)CO)C[C@H]1C,63,-5,-1,.,.,.,.
Cc1cccc(S(=O)(=O)N(C)C[C@@H]2OCc3ccccc3-c3c(n(C)c4ccccc34)C(=O)N([C@@H](C)CO)C[C@@H]2C)c1,100*,-86*,.,103*,87,-9,80*
CO[C@H]1CN(C)C(=O)c2ccc(NC(=O)c3ccc(Oc4ccccc4)cc3)cc2OC[C@H](C)NC[C@H]1C,-6,-76,.,.,.,.,.
C[C@H]1CN([C@@H](C)CO)C(=O)c2c(c3ccccc3n2C)-c2ccccc2CO[C@H]1CN(C)Cc1cccnc1,?,13,-3,88,27,37*,63*
CCNC(=O)C[C@H]1CC[C@H](NC(=O)C2CCOCC2)[C@H](CO)O1,49,7,13,.,.,.,.
CC(C)c1cn([C@H]2C[C@@H]3O[C@H](CO)CC[C@@H]3O[C@@H]2CCc2ccc(-c3ccccc3)cc2)nn1,.,-61,12,.,.,.,.
COc1ccc2c3c(n(C)c2c1)[C@@H](CO)N(C(=O)c1ccncc1)CC31CN(CC2CC2)C1,.,2,-6,.,.,.,.
COc1ccc2c3c([nH]c2c1)[C@H](CO)NCC31CN(C(=O)C2CC2)C1,.,-1,3,.,.,.,.
C[C@H]1CN([C@@H](C)CO)S(=O)(=O)c2ccc(C3=CCCC3)cc2O[C@@H]1CN(C)C(=O)c1ccc(F)cc1,.,-53,5,.,.,.,.
COc1cccc(C#Cc2ccc3c(c2)O[C@H](CN(C)S(=O)(=O)c2ccccc2F)[C@H](C)CN([C@H](C)CO)S3(=O)=O)c1,130*,-63,6,107*,107*,8,38*!
C[C@@H]1CCCCO[C@@H](CN(C)CC2CCCCC2)[C@H](C)CN([C@@H](C)CO)C(=O)c2cc(NC(=O)c3ccncc3)ccc2O1,10,13,.,.,.,.,.
SMILES,T cruzi growth-1,Pf Dd2 inh,C diff growth,T cruzi growth-2,T cruzi growth-3,3T3 cytotox,3T3 cytotox 2
C[C@H](CO)N1C[C@H](C)[C@H](CN(C)Cc2ccc(Oc3ccccc3)cc2)Oc2ccc(NS(C)(=O)=O)cc2C1=O,59,-14,-6,.,.,.,.
O=S(=O)(c1cccs1)N1CCCCN2[C@H](CO)[C@H](c3ccc(C4=CCCCC4)cc3)[C@H]2C1,105*,-50,49,107*,56,30,104*
COc1cccc(NC(=O)N2[C@@H]3CNC[C@H]2C3c2ccc(-c3ccccc3)cc2)c1 (stereo not given in full),.,7,4,.,.,.,.
CCCNC(=O)N1[C@H](CO)[C@H](c2ccc(C3=CCCC3)cc2)[C@@H]1C#N,27,13,-2,.,.,.,.
C[C@H](CO)N1C[C@H](C)[C@@H](CN(C)C(=O)C2CCCCC2)Oc2ncc(C#CCc3ccccc3)cc2C1=O,?,-77,16,94,-19,17,106*
COCC#Cc1ccc([C@H]2[C@H]3CN(Cc4cncnc4)CCCCN3[C@H]2CO)cc1,78,13,-8,.,.,.,.
C[C@H](CO)N1C[C@H](C)[C@H](CN(C)S(C)(=O)=O)Oc2ncc(C#CC3CCCCC3)cc2C1=O,86,0,-6,.,.,.,.
COc1ccccc1S(=O)(=O)N(C)C[C@@H]1Oc2ncc(-c3ccc(C)cc3)cc2C(=O)N([C@H](C)CO)C[C@@H]1C,61,-47,0,.,.,.,.
C[C@H](CO)N1C[C@H](C)[C@@H](CN(C)C(=O)Cc2ccncc2)Oc2cc(C#CC3CCCC3)ccc2S1(=O)=O,122*,-85*,2,108*,87,1,?
COc1ccc2c3c(n(C)c2c1)[C@@H](CO)N(Cc1ccc(F)cc1)CC31CCN(CC2CCOCC2)CC1,.,-49,4,.,.,.,.
CC(C)C#Cc1ccc([C@H]2[C@@H](CO)N(C(=O)C3CC3)[C@H]2C#N)cc1,-25,19,8,.,.,.,.
